Hits are enriched below; roughly 8% of the tested compounds scored in any of these assays.
RORgamma inh: ROR gamma (mouse) transcription inhibition; Drosophila S2 Gal4-RORgamma UAS-luciferase reporter, 20 h; Potency, µM (top dose mostly 53.6 µM), hits mostly inhibitors; AID 2551; P51450; 5.4% of 310,000 active; further: nearly all actives have a fitted effect of over 60% in size
Target sequence (P51450 whole entry, looked up, the tested form may be a part): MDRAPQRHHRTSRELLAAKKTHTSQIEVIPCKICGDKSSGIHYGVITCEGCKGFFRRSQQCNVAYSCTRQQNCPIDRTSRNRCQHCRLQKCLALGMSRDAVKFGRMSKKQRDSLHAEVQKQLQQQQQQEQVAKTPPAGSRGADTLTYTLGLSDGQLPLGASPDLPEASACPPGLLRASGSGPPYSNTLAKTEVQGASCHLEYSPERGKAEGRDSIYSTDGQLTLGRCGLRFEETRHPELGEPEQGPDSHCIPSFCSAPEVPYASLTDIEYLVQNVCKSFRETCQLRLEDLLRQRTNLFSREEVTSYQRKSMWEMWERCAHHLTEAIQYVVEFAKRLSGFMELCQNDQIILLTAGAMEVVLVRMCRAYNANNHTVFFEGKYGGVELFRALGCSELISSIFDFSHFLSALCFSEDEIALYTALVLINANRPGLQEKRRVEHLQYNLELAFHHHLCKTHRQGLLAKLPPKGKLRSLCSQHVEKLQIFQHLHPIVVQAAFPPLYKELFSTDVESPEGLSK
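Read-out: Photinus luciferase luminescence; inhibitors lower reporter signal. Insect Schneider cells with Gal4-ROR gamma fusion under metallothionein promoter, UAS reporter; 700 uM final copper sulfate induction, 20 hr, ambient temperature.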
Coupling enz: inhibits coupling enzyme system, counter-screen for aldolase hits | coupling enzyme system counterscreen, AmpLite Red fluorescence | 0.67% of 290,000 active | AID 2472 | activity change, negative = inhibition, % at 58.2 µM, hits read low; in the data active means activity change below about -30%
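Compounds tested against the coupling enzymes alone at 57.5 uM final; readout was AmpLite Red fluorescence (525/598 nm) after 20 min at RT.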
VP16 counter: Gal4-VP16 reporter inhibition counter-screen | 3.5% of 310,000 active | Drosophila S2 Gal4-VP16 UAS-luciferase, luminescence, 20 h | Potency, µM (highest dose often 53.6 µM), actives largely listed as inhibitors | AID 2546;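 further: Gal4-VP16 expression switched on by copper sulfate through the metallothionein promoter; nearly all actives have a fitted effect of over 50% in size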
ELG1 DNA repair: ELG1-dependent DNA repair inhibition; 2.3% of 330,000 active; HEK293T ELG1-luciferase reporter, luminescence, 16 h; DNA damage induced by 5-fluorouridine; Potency, µM (doses to about 46.1 µM), usual class: inhibitors; further: nearly all actives have a fitted effect of over 55% in size
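HEK293T cells expressing luciferase-tagged ELG1 (2,000/well) received 5-Fluorouridine plus compound or DMSO for 16 hr at 37 °C. Luciferase was read by ONE-Glo luminescence after 30 min at room temperature.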
TSHR antag: antagonists of human thyroid stimulating hormone receptor | P16473 | TSHR-expressing cells, TSH-stimulated cAMP HTRF, 2 h; hits give low values | activity change, negative = inhibition, % at 11.5 µM | 0.2% of 330,000 active | AID 504810;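 active means activity change below a set negative limit, meaning inhibition stronger than a set level, cut at about -70% in these data; inconclusive means activity change between two set negative limits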
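Competitive HTRF cAMP read-out (cryptate anti-cAMP antibody, cAMP-d2; 30 min, room temperature) in freshly harvested TSHR cells. Compounds added before TSH at EC80 (4nM final), followed by 2 hours' incubation at 37 deg C.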
Numbers stand for hits; 0 = inactive; ? = inconclusive; - = no result given; [ ] = remark or other dose. Unless noted, the call rests on the fitted dose curve; in most records, active means well fitted curve in the direction sought with a large enough effect; inconclusive means small, poorly fitted or top-dose-only effect, or another doubt; inactive means no such curve, though single readings can be large; an effect the other way counts as inactive or inconclusive.

SMILES	RORgamma inh	Coupling enz	VP16 counter	ELG1 DNA repair	TSHR antag
CCN1CNC(=S)N(c2ccccc2C)C1	0	0	0	0	0
COc1ccccc1CC(NC(C)=O)C(=O)NC1CCN(C(=O)c2ccc(C)cc2)CC1 (stereo not given)	0	0	0	0	0
O=C(Nc1cccc(C(=O)O)c1)Nc1ccc2c(c1)OCO2	10µM	0	11µM	2.6µM	0
NS(=O)(=O)c1ccc(N=Nc2ccc(=O)[nH]c2O)cc1	0	-32	0	0	0
CCn1c(SCC(=O)Nc2nccs2)nnc1-c1ccc(S(=O)(=O)N2CCCCC2)cc1	0	0	0	21µM	0
CC(=O)Nc1ccc2nc(NC(=O)CN3CCOCC3)sc2c1	0	0	0	0	0
Cc1cccn2c(=O)c(/C=C(\C#N)C(=O)NCc3ccco3)c(N3CCCCC3)nc12	0	0	0	18.4µM	0
CC(C)Oc1ccc(C(=O)Nc2ncn[nH]2)cc1	?	0	?	?	0
NC(N)=NCCC[C@H](N)C(=O)NCC(=O)N[C@@H](CC(=O)O)C(=O)N[C@@H](CO)C(=O)O	0	0	0	-	-
CC(=O)c1cccc(NC(=O)NC2CC(=O)N(c3ccc4c(c3)OCCO4)C2)c1 (stereo not given)	-	-	-	?	0
O=C(c1cccs1)c1ccc(-c2cccs2)s1	0	0	12.6µM	?	0
O=C(N/N=C/c1cc(Br)cc(Br)c1O)c1cccc(N2CCCC2=O)c1	3.5µM	0	10µM	?	0
COc1ccc(Cl)cc1NS(=O)(=O)c1cccc(C(=O)NCC2(N(C)C)CCCCC2)c1	0	-	0	0	0
CCSc1ccccc1-c1nc(-c2ccncc2)no1	0	0	0	0	0
O=C(O)c1cccc(NC2=C(N3CCOCC3)C(=O)c3ccccc3C2=O)c1	0	0	0	?	0
Cc1cc(-c2n[nH]c(=S)n2/N=C/C=C/c2ccccc2)n[nH]1	0	0	?	0	0
O=C(N/N=C/c1cc(Br)c(O)c(Br)c1O)c1ccc2c(c1)OCCO2	4.47µM	0	3.16µM	0	0
Cc1ccc(-c2cn3nc(C)c(C)nc3n2)cc1	7.94µM	0	10µM	?	0
COc1ccc(NC(=S)NCC(c2ccco2)N2CCCC2)cc1 (stereo not given)	?	0	0	0	0
CC(C)(C)c1nnc(NC(=O)c2cc(-c3ccccc3)nc3ccccc23)s1	5.6µM	0	10µM	0	0
Cc1ccc(C(O)(C(=O)NNc2ccccn2)c2ccc(C)cc2)cc1	10µM	0	?	0	0
O=C(O)c1cc(=O)c2cc(Cl)ccc2[nH]1	0	0	0	-	-
CC(C)c1cc(C(=O)NNC(=S)NCc2ccco2)c(O)c(C(C)C)c1	13µM	0	?	18µM	0
COc1ccccc1N1CN(CCc2ccccc2)CNC1=S	0	0	?	0	0
CCc1cc(=O)oc2c3c(cc(OCC(=O)Nc4cccnc4)c12)OC(C)(C)CC3	?	0	0	?	0
SMILES	RORgamma inh	Coupling enz	VP16 counter	ELG1 DNA repair	TSHR antag
Cc1cccc2sc(NNC(=O)c3ccc(S(=O)(=O)N4CCc5ccccc5C4)cc3)nc12	0	0	?	0	0
Cn1c(SCC(=O)N2CC(=O)Nc3ccccc32)nnc1C(F)(F)F	-	-	-	0	0
O=C(Nc1cccc(C(F)(F)F)c1)c1cccnn1	0	0	0	0	0
O=C(COc1ccccc1F)Nc1ccc2c(c1)OCCO2	0	0	0	?	0
COc1ccc(C(=O)NCc2ncccc2C)cc1OC1CCN(C(C)=O)CC1	0	0	0	0	0
CCCC(=O)N(C1CC(C)C(C#N)(C#N)C1(C#N)C#N)N(C)C (stereo not given)	0	0	0	?	?
C[C@H]1Cc2c(COc3ccccc3)nc3c(c2CO1)CN(C(=O)c1cc(I)ccc1F)CC3	-	0	-	-	-
CCOC(=O)C(=CNc1cc(C)nn1-c1ccc(C)cc1)C(=O)OCC	0	0	0	13µM	0
Cc1cc(C)cc(NC(=S)NN)c1	7.9µM	0	?	0	0
CNCc1ccccc1Sc1cc(O)ccc1O	16µM	0	?	0	0
O=C(CCN1CCC(c2cccs2)=N1)c1cccs1	?	0	?	?	0
COc1ccc(/C=N/NC(=O)c2ccc(N(C)S(=O)(=O)c3ccccc3)cc2)c(OC)c1	10µM	0	0	0	0
Cc1cccc(N2CCN(C(=O)c3ccccc3SCC(=O)N3CCCC3)CC2)c1C	-	-	-	?	0
Cc1ccc(-c2nc(-c3ccccn3)no2)cc1	0.891µM	0	2µM	?	0
Cn1c(=O)c2c(nc(NCc3ccco3)n2Cc2ccccc2Cl)n(C)c1=O	0	0	4.47µM	?	0
NS(=O)(=O)c1ccc(CCNc2nc3c(-c4cccc(F)c4)nnn3c3ccccc23)cc1	0	0	?	2.6µM	0
COc1ccc(-c2nc3c(c4c2C[C@H](c2ccccc2)OC4)CN(C(=O)Nc2cccc(C#N)c2)CC3)c(C)c1	-	0	-	-	-
COc1cccc2cc(C(=O)Oc3ccccc3)c(=O)oc12	?	0	10µM	0	0
CCn1c(NCc2ccc(N(C)C)cc2)nc2ccccc21	0	0	0	?	0
Cc1onc(-c2ccccc2)c1C(=O)Nc1ccc2c(c1)OCCO2	0	0	0	0	0
CC(C)CN1CCCC2(CCN(S(=O)(=O)c3ccccc3)CC2)C1	0	0	0	-	-
COc1ccc(CCNC(=O)C2CCCN(S(C)(=O)=O)C2)cc1 (stereo not given)	0	0	0	0	0
COc1ccc(CCn2c(=S)[nH]c3ccc(N4CCOCC4)cc3c2=O)cc1OC	13µM	0	?	0	0
COc1cc(NC(=O)C2CCCN(S(=O)(=O)c3ccc4c(c3)CCCN4C(C)=O)C2)cc(OC)c1 (stereo not given)	0	0	0	9.2µM	0
COCC1CCCCN1C(=O)c1cc(COc2ccc3ncccc3c2)on1 (stereo not given)	0	-	7.1µM	?	0
SMILES	RORgamma inh	Coupling enz	VP16 counter	ELG1 DNA repair	TSHR antag
CC(C)(C)NC(=O)C(=O)NNC(=O)c1cccc([N+](=O)[O-])c1	0	0	0	?	0
O=C(NNC1=Nc2cccc3cccc1c23)c1ccc(Br)cc1	0.708µM	0	2µM	0	0
O=C(OCC(=O)N1CCN(C(=O)c2ccco2)CC1)c1cc(-c2cccc(Br)c2)nc2ccccc12	0	0	0	16.4µM	0
COc1ccc(Cl)cc1Nc1nc(-c2sc(NC(=O)C(C)(C)C)nc2C)cs1	?	0	7.1µM	?	0
COc1ccc(-c2nc3c(c4c2C[C@H](c2ccccc2)OC4)CN(C(=O)NCCc2c[nH]c4ccccc24)CC3)c(C)c1	-	0	-	-	-
CC1=C/C(=N\OS(=O)(=O)c2ccccc2)C(C)=CC1=O	1.1µM	-88	2.5µM	?	-84
